Laboratory results taken from the supplement of paper PMC3334620.
In all, about 33,000 sequences were measured (“E-score (-0.5 to 0.5)”: median about -0.016, highest 2% from about 0.31 on). The sample as a whole holds a higher share of the highest values than the screen did.

Molecular target: Cst6 (UniProt P40535)
Experiment: PBM E-score (8-mer binding enrichment) (E-score (-0.5 to 0.5)); higher = stronger / more preferred TF binding
Conditions: protein concentration: 200 nM; construct: GST-DNA-binding domain
Procedure, shortened: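 Full-length yeast transcription factors or their DNA-binding domains, GST-tagged and expressed with PURExpress, were applied at about 100-200 nM to universal all-10-mer Agilent arrays. These arrays had been made double-stranded by primer extension on fresh or once-stripped slides. Detection used fluorescent anti-GST, normalisation used masliner, and E-scores for ungapped eight-base words pooled with reverse complements came from the Universal PBM Analysis Suite.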

Sequence of UniProt P40535 (P40535 whole entry): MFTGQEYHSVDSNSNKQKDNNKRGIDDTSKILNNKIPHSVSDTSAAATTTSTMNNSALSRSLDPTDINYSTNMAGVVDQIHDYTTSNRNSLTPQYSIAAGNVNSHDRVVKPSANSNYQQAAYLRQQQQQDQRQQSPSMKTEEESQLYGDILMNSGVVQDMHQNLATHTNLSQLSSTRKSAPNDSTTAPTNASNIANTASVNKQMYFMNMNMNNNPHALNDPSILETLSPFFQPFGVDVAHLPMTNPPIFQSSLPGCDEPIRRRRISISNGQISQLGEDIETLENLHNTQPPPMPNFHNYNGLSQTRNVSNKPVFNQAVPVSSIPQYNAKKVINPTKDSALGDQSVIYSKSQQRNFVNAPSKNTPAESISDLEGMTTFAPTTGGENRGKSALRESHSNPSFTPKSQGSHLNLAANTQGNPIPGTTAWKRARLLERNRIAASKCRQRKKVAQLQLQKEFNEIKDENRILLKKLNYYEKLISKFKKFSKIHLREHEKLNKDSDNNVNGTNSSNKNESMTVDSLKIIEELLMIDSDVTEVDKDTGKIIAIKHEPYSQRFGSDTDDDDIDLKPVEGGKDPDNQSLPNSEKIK

Sequence | PBM E-score
AATTGCGC | 0.309
ACGGTCTG | -0.189
ATTTCGGG | 0.0105
CTCGTCAC | 0.349
CAAAAAAC | 0.201
ATTAAATG | 0.315
AACGTCGA | 0.133
GTTACATA | 0.228
AGGTCACT | -0.0496
AACGGCAT | 0.346
GCACGGCC | 0.23
AGGCCGTA | 0.0502
CGGTGACA | 0.266
AGCCTTAT | -0.0913
ATATCATG | 0.19
GATGATAC | 0.127
ACATGACT | -0.0377
AAAAAAAG | 0.211
AGTAATAC | -0.0264
AATCCGAG | -0.0702
AGCAGAAC | -0.0649
TGATATCA | 0.426
GGGTGACC | -0.0338
GCTATATA | 0.167
CGGCGCCG | 0.384
TAATTACA | 0.277

Sequence | PBM E-score
AAATTATA | 0.278
AGTCCTTA | -0.0772
CATGTAAC | 0.014
CATAATTC | 0.203
CACGTTAA | 0.0603
CGTAATAC | 0.366
TAAGAACA | 0.312
AATTACCG | 0.196
GCCGCGGC | 0.31
ACCTATTA | 0.0751
CTCGCTAA | 0.0589
ATCTCATG | -0.00941
CAGCCCAC | -0.191
AATGACGA | 0.451
CCGGACGC | 8e-05
CATATAAA | 0.236
GTCTCCAA | -0.00606
AACGCCGA | 0.23
AGACAACA | 0.0611
GCATCACC | 0.231
CGGCGCCC | 0.143
ATCATGAC | 0.446
AGGGCGTG | -0.115
ACCCACGT | 0.0287
AGGTAACT | 0.106
ACTGGGGG | -0.426

Sequence | PBM E-score
AAAATTAT | 0.378
GTCATTAA | 0.394
GGACGTGA | -0.0809
AGACGTAT | 0.144
ACAATGAG | -0.0976
CAGGCGAG | -0.261
CTCACCAA | 0.102
CCTGCGCG | -0.0722
ATACGGGC | -0.204
TCCTAGCA | -0.162
ACGATTCT | 0.039
ACGGCGGG | 0.108
ATCACGTA | 0.344
TAGGCAGA | 0.0434
CGAGCCTA | 0.011
GTCATAGA | 0.411
CGGTGCAA | -0.202
CATCGTCG | -0.112
GGACGACA | 0.0793
ACATAATC | 0.267
GCTTTAAC | 0.135
CTCACGTA | -0.00865
ACGCCGTG | 0.383
AATACGGG | -0.0401
GCTGGCAA | -0.106
CCACGTCA | 0.472

Sequence | PBM E-score
CTCCTAGA | -0.09
CGGATGAA | 0.127
CACTGACG | 0.371
ATAAGAGA | 0.217
TCGCGCAA | 0.15
ACGTCAGT | 0.472
GCGCGTAA | 0.224
ACGTCGAG | -0.115
CCAATAAC | 0.135
AGGAGCGG | -0.207
ACGCCGCA | 0.336
AAAGCGCT | 0.183
GTAATCAC | 0.225
ACGTCAGG | 0.413
CTAAAGAG | -0.0139
CGCGTCAA | 0.211
ACGGCATG | 0.126
ACTGGTTA | 0.0197
TGTAATAA | 0.329
CGGCGGTA | 0.128
ATATTACG | 0.415
GTCACTTA | 0.331
CCGGGTTA | -0.281
AGAGAAAC | 0.0803
ACGTAAAC | 0.31
ATCATCCC | 0.154

Sequence | PBM E-score
CGCCTTAC | 0.163
CTCTACGC | -0.109
AGGTCACA | -0.0345
ATGATGTC | 0.478
AAGGATGA | 0.0593
ACAAGATA | 0.0758
ACTCCAGT | -0.162
CTGCCGTA | 0.0163
GGTTTTGA | 0.105
AAAGATAG | -0.026
AAATGAAA | 0.322
ACCGTCGG | -0.194
TCGGCTCA | -0.0753
CGGCAACG | 0.0207
AAGGTAGC | -0.198
GTGTCACA | 0.229
CAAAGCGA | -0.0448
ATAATGTA | 0.203
ACGCCAAT | 0.223
TTACATAA | 0.433
CCAGACCG | -0.0843
AGCTAAGC | -0.156
ACCGTAAG | 0.109
ATCCATGG | -0.138
CAACGTCG | 0.0638
CCCAAAAC | 0.105

Sequence | PBM E-score
CATTTAAA | 0.279
CCTCATAA | 0.199
ACTATATG | 0.0805
ATCATCAT | 0.355
TATCGTCA | 0.397
GGGACGTA | 0.0851
CAGGGAGA | -0.227
CGTAATCC | 0.3
AACGTCCT | -0.0138
CAAAGCTA | 0.0247
CTCTATAC | -0.125
GGACGTAC | -0.065
AATATTAT | 0.242
CGCATACC | 0.117
ATCGTCTC | -0.0844
CCAGTGCA | -0.185
ACTCCGCG | -0.0486
ATTACATG | 0.245
ATGCCGAA | 0.0887
GCGGCGCC | 0.376
GAGTTTGC | -0.0936
GACGTGAC | 0.394
AACCTTCG | 0.0222
CATAATAA | 0.267
ATCGTCGC | -0.0136
CTAAAAAA | 0.273

Sequence | PBM E-score
CCATCAAG | -0.165
GACTTGAA | -0.171
AGTCATTA | 0.0194
GGGAGTAC | -0.226
AACATCCT | -0.0218
AACGCAAG | 0.00296
CGACATCG | -0.122
AGACATCC | -0.211
GGGCCGTA | 0.116
CCCATGAA | -0.00568
ATGCCGCA | 0.353
AAATGATG | 0.332
CCACCGAC | -0.163
AGTCACTC | -0.033
CCCACGGG | -0.214
ACATGTCA | 0.275
GACGAGAA | 0.242
ATGTTGGC | -0.0418
AATACGCC | 0.104
CGCCGTGC | 0.344
AAAGATAA | 0.308
AGGGCCTA | -0.327
CCGTAATA | 0.176
CGCTGGAC | -0.297
GACATCAC | 0.431
CGGTTAAG | -0.0846

Sequence | PBM E-score
ACGTCATA | 0.494
ATGACATC | 0.478
CGTGCGGC | 0.321
ATAGATGG | -0.129
AAGCAAAC | 0.0375
CGTAATCA | 0.427
AACCATCC | -0.0939
CATGCGAA | 0.111
CCCGTTCC | -0.132
ACGCGTAA | 0.129
AGGTCATG | 0.221
AATAATCA | 0.209
GCTACGTA | 0.213
ATATGACC | 0.108
AGAGGGTG | -0.204
CATGACAA | 0.14
CGGCTGGC | -0.28
AGACGGCC | -0.214
CATCATTA | 0.327
GTGGTGAA | -0.0462
ATCTTTAC | 0.162
CAATATGA | 0.245
ATGTGACG | 0.433
ACTCATTG | -0.129
GCGCGTCA | 0.381
CTCCTGGC | -0.195

Sequence | PBM E-score
ATTCTTAC | 0.315
GAAATCCC | -0.101
AAATGGCG | 0.142
ATCATCAA | 0.326
AAATAAAT | 0.371
ATCACTTA | 0.194
AATTTTGC | 0.144
GTGTATGA | 0.186
CGTCAACC | 0.377
GATACGGC | 0.139
CTATTCAA | 0.197
CCTAATGC | -0.0866
CTTCATAA | 0.182
ATGACGCG | 0.463
GGAAACCC | -0.147
ACCTTCAA | -0.00754
TAGCGTCA | 0.399
ACGCTCCG | -0.119
GTGTAAGA | 0.0158
CTGATGGA | -0.0729
AATGTCGT | 0.195
CACGTCAG | 0.449
